About 83,000 compounds went through this panel and 20% of them were active in at least one assay; those are over-represented in the sample as a whole.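 For each line, cells grew in 96-well plates with the test compound present at a single concentration for 48 hours.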 A number with no mark means an inactive call. Active and inactive are the calls of the source. Rule for the calls: active = growth percent below 10; inactive = the rest.

In the experiment the test system is HCT-116 colon. Nature of the experiment: NCI-60 one-dose screen, 48 h (100 = growth as untreated, 0 = no growth, -100 = all killed). The following applies: 10 µM unless noted.
`O=[As](O)(O)c1ccccc1[As](=O)(O)O`: the growth was 107%. `Clc1ccc(COC(Cn2ccnc2)c2ccc(Cl)cc2Cl)cc1` (stereo unspecified): the growth was 33.6%. For the molecule `CN(C)C(=O)Oc1ccccc1`, the growth is 104%.

As to `CC[C@H](C)[C@H](NC(=O)C12C3C4C1C1C2C3C41NC(C)=O)C(=O)N(C)[C@H](C[C@@H](OC(C)=O)c1nc(C(=O)N[C@@H](Cc2ccccc2)C[C@H](C)C(=O)OC)cs1)C(C)C` (stereo partly specified), the growth is 6.15% (active).

With `COc1ccc(C(=O)c2sc3nc4c(cc3c2N)N2CCC4CC2)cc1OC`, the growth was 86.2%. Under `CCC(CC)CC1(C)CC2(C)CCOC2OO1` (stereo unspecified) stands 108%; under `ClCCN(CCCl)c1ccc(/C=N\N=C\c2ccc(N(CCCl)CCCl)cc2)cc1`, 36.7%; under `CCOC(=O)C(Cc1ccc(N(CCCl)CCCl)cc1)NC(=O)C(CC(C)C)NC(C)=O` (stereo unspecified), 23.6%. In the case of `CNCc1cccnc1`, the growth was 107%. On to `CCN(CCO)C(Cc1ccccc1)c1ccccc1` (stereo unspecified), for which the growth was 99.3%. Under `C=CCc1cc2c(cc1OCC)OCO2` stands 85.5%; under `N#Cc1c(Br)n(C2OC(CO)C(O)C2O)c2ncnc(N)c12` (stereo unspecified), 40.3%; under `NC(=S)c1cn(C2OC(CO)C(O)C2O)c2ncnc(N)c12` (stereo unspecified), -16.3% (active). Turning to `O=P(N1CC1)(N1CC1)N1CCc2ccccc21`, the growth is 94.2%.

With `Oc1ccc2c3c1OC1[C@@H](O)CC[C@@]4(O)[C@@H](C2)N(CC2CCC2)CC[C@]314` (stereo partly specified), the growth was 99.2%.

`COC(=O)[C@@]1(O)C[C@H]2O[C@]1(C)n1c3ccccc3c3c4c(c5c6ccccc6n2c5c31)C(=O)NC4`: the growth is -4.08% (active).

The values above are taken from PubChem BioAssay (NCI).
